# In all, about 59,000 compounds went through this assay and about 6,500 (11%) were called active. Inconclusive results (about 15%) are left out. No stated cut-off is given here; in the data, active means max dye-equivalent concentration above about 10 nM; inconclusive means mostly about 1.1 nM to 9.6 nM; inactive means weaker than that. The entries come from a sample that favours actives as a whole.
# Experiment: qHTS Assay for Spectroscopic Profiling in A350 Spectral Region
# Settings: Compound autofluorescence, 340/450 nm, Alexa 350 dye-equivalents; hits give high values
row,Compound,max dye-equivalent concentration
1,COc1ccc(S(=O)(=O)Nc2c(C)n(C)n(-c3ccccc3)c2=O)cc1,inactive
2,O=C(c1cnccn1)N1CCC2(CCCN(Cc3ccccc3)C2)CC1,inactive
3,CCOC(=O)c1c(C)[nH]c(C(=O)NCc2ccccc2OC)c1C,inactive
4,O=C(COc1ccc(F)cc1)N(CC1=CCS(=O)(=O)C1)c1ccccc1,inactive
5,COC(=O)N1CCC2(CCCN(Cc3ccccc3OC)C2)CC1,inactive
6,Cc1cc(C)c2nc3c(c([C@H](O)[C@@H]4CCCCN4)c2c1)CC/C3=C/c1ccc(Cl)cc1,inactive
7,O=C(c1cccc(F)c1)N1CCC2(CCCN(Cc3ccncc3)C2)CC1,inactive
8,CC(=O)c1ccc(NC(=O)N[C@@H](Cc2ccccc2)C(=O)O)cc1,inactive
9,Cc1ccsc1C(=O)OCC(=O)c1cc(C)n(CC2CCCO2)c1C (configuration not stated),inactive
10,Cc1ccc(-n2ncc3c2ncn2nc(-c4ccco4)nc32)c(C)c1,inactive
11,O=C(Oc1ccc2c(c1)CN(Cc1ccccc1)CO2)c1ccccc1,inactive
12,COc1ccc(OC)c(S(=O)(=O)Nc2ccccc2F)c1,75 nM (active)
13,Cc1cccc(N2CCN(S(=O)(=O)c3ccc4c(c3)c(=O)n(C)c(=O)n4C)CC2C)c1 (configuration not stated),inactive
14,Cn1c(=O)c2c(ncn2CC(=O)N2CCN(c3ccccc3)CC2)n(C)c1=O,inactive
15,CCOC(=O)c1c(N)c(C#N)nn1-c1ccccc1C(=O)OC,inactive
16,CCn1c(=N)c(S(=O)(=O)c2ccc(F)cc2)cc2c(=O)n3ccccc3nc21,780 nM (active)
17,CCNCc1cc2cc(C)ccc2[nH]c1=O,53 nM (active)
18,CCOC(=O)CC1C(=O)NCCN1C(=O)COc1ccc(Br)cc1C (configuration not stated),inactive
19,COC(=O)C1=C(N)Oc2cc(C)oc(=O)c2C1c1cccnc1 (configuration not stated),inactive
20,c1nc(COc2nsnc2N2CCOCC2)cs1,inactive
21,CCOc1cc(-c2noc(CCC(=O)N3CCOCC3)n2)ccc1OC,inactive
22,O=C(NCCCNC(=O)NC1CCCCC1)NC1CCCCC1,inactive
23,COC(=O)COc1ccc(S(=O)(=O)Nc2ccc(NC(C)=O)cc2)cc1,inactive

row,Compound,max dye-equivalent concentration
1,Cn1nnc(NC(=O)CSc2ncn[nH]2)n1,inactive
2,Cc1cc2nc(-c3ccc(NC(=O)c4cccnc4)cc3)oc2cc1C,90 nM (active)
3,COc1cc(C2C3C(=O)N(c4ccccc4)C(=O)C3ON2c2ccccc2)ccc1O (configuration not stated),inactive
4,COc1ccc(Cl)cc1S(=O)(=O)Nc1cccc(C(=O)O)c1,inactive
5,COc1cc(C(=O)N(Cc2ccc(N(C)C)cc2)C2CCS(=O)(=O)C2)cc(OC)c1OC (configuration not stated),inactive
6,CCN(CC)C(=O)C1CCC(C)(C(=O)O)C1(C)C (configuration not stated),inactive
7,COc1ccc(OC)c(-n2cc3c(=O)n(C)c(=O)n(C)c3c2)c1,inactive
8,O=C(c1ccncc1)N1CCC2(CCCN(C(c3ccccc3)c3ccccc3)C2)CC1,inactive
9,Fc1ccccc1OCCCCn1cncn1,inactive
10,c1ccc(CCN2CCN=C2Cc2ccccc2)cc1,inactive
11,Cc1cc(NC(=O)CCC(=O)N(c2cccc(F)c2)C(C(=O)NC2CCCC2)c2ccncc2)no1 (configuration not stated),inactive
12,COc1ccc(S(=O)(=O)N2CCCC(C(=O)N3CCN(C)CC3)C2)cc1C (configuration not stated),inactive
13,COc1cccc(N2CC(C(=O)Nc3c(C)cccc3C)CC2=O)c1 (configuration not stated),19 nM (active)
14,COc1ccccc1CNc1ncncc1-c1cccnc1,inactive
15,C=CCn1c(CC(=O)Nc2cccc(OC)c2)nnc1SCC(=O)NC1CCCCC1,inactive
16,COc1ccc(N2CCN(C(=O)CSc3ncnc4c3cnn4-c3ccc(OC)cc3)CC2)cc1,inactive
17,C[C@]1(O)CC[C@H]2[C@H]3CC=C4N5CCN=C5CC[C@@]4(C)[C@H]3CC[C@@]21C,inactive
18,O=S(=O)(c1ccc(Sc2nnc3ccccn23)nc1)N1CCOCC1,inactive
19,O=C(O)/C(=C/c1c(C(=O)O)[nH]c2cc(Cl)cc(Cl)c12)c1ccccc1,inactive
20,CCOCCN(C=O)c1cccc(OC)c1,inactive
21,CCOc1ccc2cc(C#N)c(SCC(=O)OC)nc2c1,31 nM (active)
22,CCOC(=O)c1c(C(C#N)C#N)cc(C)nc1C,inactive
23,COC(=O)[C@H](C)NC(=O)Nc1ccc(OC(F)(F)F)cc1,inactive

row,Compound,max dye-equivalent concentration
1,CCOc1ccccc1C(=O)NCc1ccco1,inactive
2,CNC(=O)C1CC(=O)N(Cc2ccc3c(c2)OCO3)C(=Nc2ccc(F)cc2)S1 (configuration not stated),inactive
3,Cc1nc2nc(COc3ccccc3)[nH]n2c(=O)c1Cc1ccccc1,inactive
4,Cc1cc(N2CCCC2)n2nc(C)c(-c3ccccc3)c2n1,220 nM (active)
5,Cc1cc(Cl)c(S(=O)(=O)NCC2CCCO2)cc1OCC(N)=O (configuration not stated),inactive
6,COC(=O)Nc1nc2ccc(Sc3ccccc3)cc2[nH]1,16 nM (active)
7,COc1ccc(C)cc1-n1nnnc1SCC(=O)c1cc(C)n(Cc2ccco2)c1C,inactive
8,CCOC(=O)c1[nH]c2ccc(C)cc2c1N=C(C)N(C)C,29 nM (active)
9,CC[C@@H]1Cc2cc(O)ccc2C2=C1c1ccc(O)cc1C[C@H]2CC,260 nM (active)
10,O=C(C1CCN(S(=O)(=O)c2cccs2)CC1)N1CCCCCC1,inactive
11,COC(=O)c1cccc(NC(=O)CN2CCC(NC(=O)c3cc(OC)c(OC)c(OC)c3)CC2)c1,inactive
12,COc1ccc(CN(C(=O)c2cccs2)c2nccs2)cc1OC,inactive
13,Cc1cccc(CNc2cc(-c3ccccc3Cl)ncn2)c1,inactive
14,COc1cccc(Cn2c(=O)c(CCc3ccccc3)nc3cnc(N(C)C)nc32)c1,31 nM (active)
15,CC1(C)S[C@@H]2[C@@H](NC(=O)[C@@H](N)c3ccccc3)C(=O)N2[C@H]1C(=O)O,44 nM (active)
16,Cc1ccc(OCc2nc(C#N)c(N3CCCC3)o2)cc1,inactive
17,CC(=O)N1CCN(CCN=CC2=C(O)CC(C)(C)CC2=O)CC1,inactive
18,c1cnc(NC2C3CC4CC(C3)CC2C4)nc1 (configuration not stated),inactive
19,COc1ccccc1N1CCN(C(=O)c2ccc(S(=O)(=O)N3CCCCC3)cc2)CC1,inactive
20,CC(C)C(C(=O)NC1CCCCC1)N(CC1CCCO1)C(=O)CNS(=O)(=O)c1ccc(F)cc1 (configuration not stated),inactive
21,CC1(C)CC(=O)c2cc(OCC(=O)NCC3CCCO3)ccc2O1 (configuration not stated),1600 nM (active)
22,Nc1nc2c(ncn2[C@H]2CC[C@@H](CO)O2)c(=O)n1C(=O)c1ccccc1,inactive
23,O=C(c1ccc2c(c1)OCCO2)C1CCN(S(=O)(=O)c2cccc(F)c2)CC1,12 nM (active)

row,Compound,max dye-equivalent concentration
1,O=C(Nc1cccc2c1CCCC2)C1CCN(C(=O)NC2CCCCC2)CC1,inactive
2,Cc1ccccc1-c1nnn(CC(=O)c2ccc(S(=O)(=O)N3CCCC3)cc2)n1,inactive
3,CN1C(C)(C)CC(NC(=O)CCC(=O)NC2CC(C)(C)N(C)C(C)(C)C2)CC1(C)C,inactive
4,COc1cc(Cl)c(C)cc1NC(=O)CSc1nnc(-c2cccnc2)n1Cc1ccco1,inactive
5,CC(C)(C)OC(=O)c1c(N)n(CCCN2CCCC2=O)c2nc3ccccc3nc12,9100 nM (active)
6,O=S(=O)(NCc1ccccn1)c1ccc(Br)s1,inactive
7,O=C(O)c1ccc(C(=O)O)c2c(C(=O)O)ccc(C(=O)O)c12,inactive
8,CC(C)OC(=O)C(C#N)c1nc2ccccc2nc1N1CCN(Cc2ccc3c(c2)OCO3)CC1 (configuration not stated),120 nM (active)
9,CN1CCN(S(=O)(=O)c2ccc(NC(=O)C3CCCO3)cc2)CC1 (configuration not stated),inactive
10,Cc1cc(C(=O)OCC(=O)c2c(N)n(C)c(=O)n(C)c2=O)c(C)o1,inactive
11,O=C(Nc1c(-c2ccccc2)nc2c(Br)cc(Br)cn12)c1ccco1,inactive
12,CN1CCN(C(=O)C2C3C=CC(C3)C2C(=O)O)CC1 (configuration not stated),inactive
13,CN(C)C(=O)/N=N\C(=O)N(C)C,inactive
14,CCOC(=O)CSc1nc2c(sc(=S)n2CCc2ccccc2)c(=O)n1Cc1ccco1,inactive
15,Cc1cc(C(=O)Nc2c(C)n(C)n(-c3ccccc3)c2=O)cs1,inactive
16,Cc1cc(C)nc(-n2nc(C)cc2NC(=O)c2ccc(Br)o2)n1,inactive
17,Cc1ccc(C(=O)NCC(=O)O)cc1S(=O)(=O)N1CCCCC1,inactive
18,CN1C(=O)C[C@H](c2ccccc2)C1=O,inactive
19,Cc1ccc(S(=O)(=O)NCc2nc3ccccc3c(=O)n2N)cc1,inactive
20,Cn1c(=O)c2[nH]c(NCC3CCCO3)nc2n(-c2ccccc2)c1=O (configuration not stated),11 nM (active)
21,c1cncc(CNc2ccnc(-c3ccc4c(c3)OCO4)n2)c1,15 nM (active)
22,NCC(=O)[C@@H](O)[C@H](O)[C@H](O)CO,inactive
23,Cc1ccc(C(=O)Nc2ccccc2C(=O)NC2CCCCC2)cc1S(=O)(=O)N1CCOCC1,inactive

row,Compound,max dye-equivalent concentration
1,COc1ccc(CCN2C(=O)c3[nH]nc(-c4ccccc4O)c3C2c2ccc(C)cc2)cc1OC (configuration not stated),140 nM (active)
2,c1coc(-c2nc3nc4ccccc4n3nc2-c2ccco2)c1,inactive
3,Cc1nnc(SCC(=O)N2CCc3ccccc32)n1-c1ccccc1,inactive
4,O=C(CC1OC(=O)c2ccccc21)NC1CCCCC1 (configuration not stated),inactive
5,COc1ccc(NC(=O)N2CC3(CCN(C(=O)c4cccn4C)CC3)C2)cc1,inactive
6,Cc1cccc(C)c1NC(=O)CCCSc1nnc(-c2ccco2)n1-c1ccccc1,inactive
7,CCCc1nc2c3cnn(-c4cccc(Cl)c4)c3ncn2n1,inactive
8,Cc1cc(=O)oc(C)c1C(=O)NC1CC(C)(C)NC(C)(C)C1,inactive
9,CCOc1cccc(/C(O)=C2/C(=O)C(=O)N(CCOC)C2c2ccncc2)c1 (configuration not stated),inactive
10,NCCNCC1CCNCC1,inactive
11,Cc1ccc2cccc(O)c2[n+]1[O-],16 nM (active)
12,O=C(NCc1cccnc1)c1cn(-c2ccccc2)nc1-c1cccs1,inactive
13,O=c1c(CCc2ccccc2)nc2cncnc2n1C1CC1,inactive
14,COc1ccccc1CNC(=O)C1CCN(S(C)(=O)=O)CC1,inactive
15,CCOc1cc2[nH]c(=S)n(CCCN3CCCC3=O)c(=O)c2cc1OCC,inactive
16,COc1ccc(C(=O)CSc2nccc(=O)[nH]2)cc1,inactive
17,COc1ccc2oc(=O)c(C(=O)N3CCN(c4ccccc4F)CC3)cc2c1,41 nM (active)
18,CC(C)(CNCC(O)c1ccccc1)N1CCOCC1 (configuration not stated),inactive
19,Cc1nc2cnc(Oc3cccc(Cl)c3)nc2n(C2CC2)c1=O,inactive
20,O=C(NCc1ccco1)c1nc2ncccn2n1,inactive

# From PubChem BioAssay AID590 (National Center for Advancing Translational Sciences (NCATS), 2007)
